In this assay the target is ATP-dependent DNA helicase Q1 (Homo sapiens) (UniProt P46063). In words: Confirmation qHTS Assay for Inhibitors of RecQ-Like Dna Helicase 1 (RECQ1). Note: nearly all actives have a fitted effect of over 45% in size. Particulars: RECQ1 helicase DNA unwinding, fluorescence. An excerpt: Survival of cells and the faithful propagation of the genome depend on elaborate mechanisms of detecting and repairing DNA damage. Treatment of advanced cancer relies on radiation therapy or chemotherapy, which kill cancer cells by causing extensive DNA damage. It is often found, that cancer cells develop resistance to therapy through enhanced activity of DNA repair functions; this has led to an increased interest in developing drugs that interfere with DNA repair, which could sensitize cancer cells to conventional therapy.
ATP-dependent DNA helicase Q1 (Homo sapiens), sequence (P46063 whole entry, looked up): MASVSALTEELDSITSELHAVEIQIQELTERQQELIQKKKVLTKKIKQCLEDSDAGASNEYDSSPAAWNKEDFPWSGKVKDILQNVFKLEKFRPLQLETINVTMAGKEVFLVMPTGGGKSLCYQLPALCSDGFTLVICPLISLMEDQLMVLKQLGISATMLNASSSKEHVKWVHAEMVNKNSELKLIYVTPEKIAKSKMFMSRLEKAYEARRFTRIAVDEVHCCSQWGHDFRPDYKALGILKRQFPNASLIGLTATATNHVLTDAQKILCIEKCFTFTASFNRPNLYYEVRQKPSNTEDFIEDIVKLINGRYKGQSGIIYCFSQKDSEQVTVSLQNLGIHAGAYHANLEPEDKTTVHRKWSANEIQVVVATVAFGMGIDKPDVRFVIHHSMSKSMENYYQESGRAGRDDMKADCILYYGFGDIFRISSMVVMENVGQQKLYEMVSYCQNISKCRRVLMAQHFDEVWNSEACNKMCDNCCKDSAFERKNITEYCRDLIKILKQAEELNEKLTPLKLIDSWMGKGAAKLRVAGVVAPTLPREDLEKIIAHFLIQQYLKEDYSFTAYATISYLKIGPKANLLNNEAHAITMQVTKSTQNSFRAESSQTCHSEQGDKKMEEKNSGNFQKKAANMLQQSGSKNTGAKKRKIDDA
This validation qHTS assay pertains to human RECQ1, which is important in resolving abnormal DNA structures formed during replication or homologous recombination. Shutting down the expression of RECQ1 leads to chromosomal instability and higher radiation sensitivity in cultured cells.
The validation assay was a fluorescence quenching based kinetic qHTS for RECQ1 Helicase DNA unwinding. The activity was measured as ATP-dependent separation of a 20-bp DNA duplex extended by 30-nt single-stranded tails (forked duplex). The forked DNA substrate was tagged with rhodamine fluorophore (carboxytetramethyl rhodamine, TAMRA) and BHQ-2 (Black Hole Quencher 2) dark quencher. Strand separation results in an increase in the fluorescence of TAMRA (excitation 525 nm, emission 598 nm). […]

Molecules are shown by their SMILES. The list shows a part of the results. Results filed as inconclusive are left out. The source made the active and inactive calls. Calls come from the whole dose curve; as a rule, active = well fitted inhibition curve with a large enough effect; inconclusive = small, poorly fitted or top-dose-only effect; inactive = no such curve, though single readings can be large or run the other way.
Potency is the fitted concentration of half-maximal effect.

`O=C(O)c1cc[c]([Sb](=[O])([OH])[OH])cc1[N+](=O)[O-]`: the Potency is 913 nM (active).
